This is a sample that favours compounds with a hit; in the whole collection about 7.7% have one here.
FBPA Giardia inh: Giardia lamblia aldolase inhibition; A8B2U2; purified Giardia FBPA; Potency, µM (highest dose often 59.6 µM), without a hit: top-dose activity, negative = inhibition, hits mostly inhibitors; 290,000 tested, 0.71% active; AID 2451; also: potency is read from the fitted curve at half-maximal effect; nearly all actives have a fitted effect of over 55% in size
Target sequence (A8B2U2 whole entry, looked up): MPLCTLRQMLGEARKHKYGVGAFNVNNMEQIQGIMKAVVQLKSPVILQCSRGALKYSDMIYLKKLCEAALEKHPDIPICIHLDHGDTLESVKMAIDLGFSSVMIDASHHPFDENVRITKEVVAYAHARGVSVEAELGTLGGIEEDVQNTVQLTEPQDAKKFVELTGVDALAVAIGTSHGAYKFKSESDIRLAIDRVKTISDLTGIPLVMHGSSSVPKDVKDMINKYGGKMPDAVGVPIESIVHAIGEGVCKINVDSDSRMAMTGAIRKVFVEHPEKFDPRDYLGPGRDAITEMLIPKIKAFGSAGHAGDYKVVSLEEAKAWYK
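Giardia FBPA (40 nM reagent) was preincubated 10 min at RT with compound (up to 57.5 uM final), then substrate plus GAPDH/TPI/NAD/arsenate coupling system with diaphorase/resazurin was added; resorufin fluorescence (525/598 nm) was read after 20 min.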
TbPYK inhibitor: T. brucei pyruvate kinase inhibition | TbPYK enzyme, Kinase-Glo Plus ATP luminescence, 45 min | Potency, µM (doses to about 76.8 µM), inactives show at the top dose activity, negative = inhibition, hits mostly inhibitors | Q57TT1 | 410,000 tested, 0.12% active; also: potency is read from the fitted curve at half-maximal effect; nearly all actives have a fitted effect of over 50% in size
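Activity of T. brucei pyruvate kinase was followed by Kinase-Glo Plus luminescence after the enzyme reacted 45 min at room temperature with 130 uM ADP (final) and substrate. Test compounds were added before ADP at multiple concentrations.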
HCMV inh: inhibitors of human cytomegalovirus. HFF cells, HCMV-luciferase reporter, 72 h; stronger effect = lower value. activity change, negative = inhibition, % at 57.5 µM. 410,000 tested, 4.5% active. AID 1259415; in the data active = activity change below about -60%; inconclusive = no clear call, values can overlap the other calls; inactive = above about -39%
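Inhibition of viral replication was scored as loss of reporter luminescence in HFFs infected with HCMV-luciferase (MOI 1 PFU/cell) for 72 h; compounds tested at 2 doses, normalized to buffer and Salinomycin controls.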
RE007 growth inh: less growth of the S. pombe RE007 Vpr strain | S. pombe RE007 Vpr strain, BacTiter-Glo ATP luminescence, 24 h | Potency, µM (top dose mostly 92.2 µM), without a hit: at the top dose activity change, negative = less growth, actives largely listed as inhibitors | 360,000 tested, 0.21% active | AID 651644; active = well fitted falling curve with a large enough effect; inconclusive = small, poorly fitted or top-dose-only effect; inactive = no such curve, though single readings can be large or run the other way; also: potency is read from the fitted curve at half-maximal effect; nearly all actives have a fitted effect of over 50% in size
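Fission yeast strain RE007, carrying one chromosomally integrated HIV-1 vpr copy, was seeded at OD 0.01 in PMG+AL medium with 23 nL pinned compound. After 24 h at 30 °C and 99% humidity, viability was read by BacTiter-Glo luminescence.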
Sm TGR block: S. mansoni TGR enzyme inhibition; Q962Y6; purified TGR, DTNB reduction, TNB absorbance 405 nm; Potency, µM (titrated, usually from 114 µM), for inactives: at the highest dose activity change, negative = inhibition, hits mostly inhibitors; 360,000 tested, 3% active; also: potency is read from the fitted curve at half-maximal effect; nearly all actives have a fitted effect of over 60% in size
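First, TGR (20 nM dispensed) and NADPH were mixed with compound. Second, a 15 min room-temperature incubation followed. Third, further NADPH and then DTNB were added to start the reaction. Finally, TNB absorbance was monitored kinetically.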
FMDV inh: foot and mouth disease virus antiviral activity; FMDV antiviral cell-based qHTS; Potency, µM (top dose mostly 57.9 µM), for inactives: at the highest dose activity change, negative = inhibition, most hits filed as inhibitors; 410,000 tested, 1.2% active; calls by dose curve; tested in HEK293T cells; also: read-out not given here; potency is read from the fitted curve at half-maximal effect; nearly all actives have a fitted effect of over 45% in size
* = called active by the depositor; ? = inconclusive; · = not tested or not shown. Unless noted, calls follow the shape of the dose curve; as a rule, active = well fitted curve in the direction sought with a large enough effect; inconclusive = small, poorly fitted or top-dose-only effect, or another doubt; inactive = no such curve, though single readings can be large; an effect the other way counts as inactive or inconclusive. % is scaled to controls: 0 for no effect and ±100 for the full control effect.

SMILES	FBPA Giardia inh	TbPYK inhibitor	HCMV inh	RE007 growth inh	Sm TGR block	FMDV inh
Fc1ccc(N2Cc3ccccc3-n3nncc3C2)cc1	·	6%	-104*	4%	·	-12%
CCn1nc(C)cc1C(=O)Sc1cccc(Cl)c1	1%	5%	?	-28%	6.3µM*	?
CNc1cc(Cl)c2nonc2c1[N+](=O)[O-]	-21%	3%	-99*	?	0.45µM*	13µM*
O=C1S/C(=C/c2ccc(N3CCOCC3)o2)C(=O)N1Cc1ccc(F)cc1	·	?	-36	-25%	1µM*	13%
Cc1ccc(C(=O)c2cnc3cc4c(cc3c2S(=O)(=O)c2ccccc2)OCCO4)cc1	-17%	-3%	-94*	-13%	-23%	2%
O=C(/C=C/c1ccc2ccccc2n1)N1CCN(c2ccccc2)CC1	-4%	-3%	-21	0%	-14%	-16%
Nc1c(C(=O)NCc2ccco2)c2nc3ccccc3nc2n1CCc1ccc(F)cc1	?	-13%	-28	-10%	?	?
CCC1(CC)NC(=O)N(CC(=O)NCc2ccc3c(c2)OCO3)C1=O	-1%	-7%	-20	-13%	-14%	-2%
O=C(c1cc2nc(-c3ccco3)cc(C(F)(F)F)n2n1)N1CCc2ccccc2C1	0%	2%	-38	0%	50µM*	0%
O=C(CCN1C(=O)COc2ccccc21)N1CCN(c2ccccn2)CC1	0%	1%	-73*	-15%	3%	·
Fc1ccc(-c2nc(-c3cccs3)[nH]c2-c2ccc(F)cc2)cc1	-8%	1%	76	3%	-13%	28µM*
CC[C@@]1(c2ccccc2)C(=O)N(C(=O)OC)N1C(=O)OC	-8%	-7%	15	14%	2µM*	0%
CC(C)(C)c1ccc(S(=O)(=O)/C=C\C#N)cc1	?	·	·	·	·	40µM*
CCc1nn(CC(=O)Nc2ccc(N(CC)CC)cc2C)c(=O)c2cc3sccc3n12	·	4%	3	·	2%	-14%
N#C/C(=C\c1cccc(NC(=O)c2ccccc2Cl)c1)C(=O)NCCc1ccccc1	0%	0%	?	-25%	0%	28µM*
Cc1oc(-c2ccccc2NC(=O)C2CCCO2)nc1CNC(=O)c1cc(Cl)ccc1F (centres undefined)	·	·	·	·	·	-9%
CCn1c(-c2ccccc2F)nc2cc(C(=O)NCC3CCOCC3)cc(NC(C)=O)c21	·	·	·	·	·	-7%
O=C(Nc1cccc(F)c1)c1ccc2oc(=O)n(Cc3ccccc3)c2c1	·	-4%	-68*	·	-2%	?
CC(=O)Nc1cccc(NC(=O)Cn2cnc3c2c(=O)n(C)c(=O)n3C)c1	·	1%	-7	·	3%	17%
CCC(CC)C(=O)Oc1c(Sc2ccccc2[N+](=O)[O-])c(C)nn1C(C)(C)C	2%	4%	4	4%	3%	?
Fc1ccc(Nc2c(-c3ccccn3)nc3ccc(Cl)cn23)cc1	·	4%	8	·	-6%	-23%
NC(=S)NN=C1CCCCCCCCCC1	·	-5%	-39	-10%	·	?
CCOc1ccc(-n2nc3ccc(NC(=O)c4ccc(-c5cccc(Cl)c5)o4)cc3n2)cc1	·	-1%	-12	·	?	-24%
CCOC(=O)c1c(NC(=S)NC(=O)c2ccc(Cn3cc(Cl)cn3)o2)sc2c1CCC(C)C2 (centres undefined)	0%	0%	-71*	·	0%	17%
O=C(O)c1cccnc1SC1CC(=O)N(CCc2ccccc2)C1=O (centres undefined)	0%	1%	54	6%	-31%	0%
SMILES	FBPA Giardia inh	TbPYK inhibitor	HCMV inh	RE007 growth inh	Sm TGR block	FMDV inh
O=C(C1CCCN1S(=O)(=O)c1cccc2nsnc12)N1CCN(c2ccc(F)cc2)CC1 (centres undefined)	·	2%	-66*	11%	-8%	-3%
CC(=O)N1c2ccc(Cl)cc2C2OCCC2C1c1ccco1 (centres undefined)	-1%	-2%	-66*	65%	-14%	-26%
CC(Oc1ccccc1)C(=O)Nc1c(C(=O)Nc2cccc(F)c2)oc2ccccc12 (centres undefined)	·	-3%	13	·	2%	-6%
COc1ccc(-n2c(=O)c3ccc(C(=O)NCc4ccc(C)cc4)cc3n(CC(=O)Nc3cccc(F)c3)c2=O)cc1	·	-1%	4	·	9%	51%
Cc1ccc2occ(/C=N/NC(=O)c3ccccc3O)c(=O)c2c1	7%	-10%	-83*	-10%	6%	10%
Cc1ccccc1NN=Nc1nc2c([nH]1)c(=O)n(C)c(=O)n2C	-21%	-28%	-27	-16%	56µM*	1%
COc1ccc(C(=O)NCC(c2cccnc2)N2CCN(c3ccccc3OC)CC2)cc1OC (centres undefined)	4%	4%	14	-1%	-5%	?
COc1cc(NC(=O)CCCOc2cc(=O)n(C)c3ccccc23)cc(OC)c1OC	·	-2%	6	·	-8%	-3%
COc1ccc(C2=CC(c3ccc(F)cc3)n3ncc(C(=O)Nc4ccc(C)cc4)c3N2)cc1 (centres undefined)	·	2%	-88*	·	27%	0%
O=S(=O)(NCC(c1ccco1)S(=O)(=O)c1cccs1)c1ccc(Cl)cc1 (centres undefined)	·	-1%	?	·	0.1µM*	20%
COc1ccc2ccccc2c1CN1CCc2nnc(C(NS(C)(=O)=O)C(C)C)n2CC1 (centres undefined)	·	·	·	·	·	-19%
COc1ccc(-c2noc(-c3ccc(N4CCN(C)CC4)c([N+](=O)[O-])c3)n2)cc1OC	·	-6%	-105*	·	-8%	31%
Cc1nc(-c2ccccc2)cc(=O)[nH]1	7%	1%	-5	14%	2%	12%
CC(=O)Nc1ccc(N=NN2CCOCC2)cc1	-2%	-17%	-39	12%	8.9µM*	19%
O=C(/C=C/c1ccc2ccccc2n1)N1CCN(S(=O)(=O)c2ccccc2F)CC1	-1%	2%	-97*	-2%	-9%	?
COc1ccc(/C=C2\SC(=S)N(CCC(=O)Nc3ccccc3C(=O)O)C2=O)cc1	20%	-1%	-28	-3%	-8%	-10%
c1cc2c(cc1C1=NNC(=NC3CC3)SC1)OCCO2	5%	?	-90*	?	4%	?
CCOC(=O)c1cc(-c2ccc(C)o2)nn1CCC#N	8%	-9%	44	1%	18µM*	-3%
Cc1ccc(NC(=O)C2CCN(S(=O)(=O)c3cccc(C(F)(F)F)c3)CC2)nc1	·	7%	-94*	0%	1%	-18%
